IDE cell inh: human IDE inhibitors in live cells, primary screen, fluorescence polarization, HEK cells, FAbetaB substrate; FAbetaB cleavage; inhibition, % at 5.59 µM; 0.41% of 320,000 active; AID 434962, 2010;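 active means percent inhibition above the average of all tested compounds plus 3 SD, set per screening campaign, cut at about 16% in these data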;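 further: IDE supplied by intact live HEK cells; FP after avidin binding of uncleaved biotin substrate so inhibition keeps polarization high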
Rpn11 inh: Rpn11 (PSMD14) deubiquitinase inhibitors, primary screen, biochemical, fluorescence polarization, uHTS; 26S proteasome non-ATPase regulatory subunit 14 (Homo sapiens), O00487; human 26S proteasome, Ub4-pepOG fluorescence polarization; 20S core pre-blocked with epoxomicin; inhibition, % at 20 µM; 0.59% of 360,000 active; AID 588493, 2011;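 active means inhibition at 20 µM, scaled to each plate's controls, above about 33%, limit read from the data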
IDE act: human IDE activators in live cells, primary screen, fluorescence polarization, HEK cells, FAbeta-B substrate; Insulin-degrading enzyme (Homo sapiens), P14735; FAbeta-B cleavage; 0% vehicle, 100% cell-free pure enzyme wells; activation, % at 5.96 µM; 0.073% of 340,000 active; AID 493087, 2011;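 active means activation above the mean of all tested compounds plus 3 SD, set per screening campaign, cut at about 17% in these data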
Calb FLC: C. albicans growth inhibition with fluconazole, primary screen, CaCi-2 strain, Alamar Blue fluorescence. C. albicans CaCi-2 (fluconazole-resistant clinical isolate) + fluconazole, 48 h. growth inhibition, % (no concentration beside the values). 0.57% of 300,000 active. AID 1979, 2009;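 active means growth inhibition above about 58% in most replicates, limit read from the data, passing the limit was not always enough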;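 further: all wells also contain fluconazole at 8 µg/ml as a sub-toxic cotreatment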
TPT1 inh: Candida albicans TPT1 enzyme inhibitors, primary screen, biochemical, fluorescence polarization. recombinant caTPT1, FP RNA substrate dephosphorylation. inhibition, % at 5 µM. 0.81% of 300,000 active. AID 1962, 2009;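 active means inhibition above the mean of all tested compounds plus 3 SD, set per screening campaign, cut at about 24% in these data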
Rin1 Abl inh: inhibitors of Rin1-Abl protein binding, primary screen, biochemical, TR-FRET; Tyrosine-protein kinase ABL1 (Homo sapiens) + Ras and Rab interactor 1 (Homo sapiens), …; inhibition, % at 7.35 µM; 0.4% of 360,000 active; AID 588664, 2011; in the data active means inhibition above about 5%, passing the limit was not always enough
Target sequence (P00519 whole entry, looked up): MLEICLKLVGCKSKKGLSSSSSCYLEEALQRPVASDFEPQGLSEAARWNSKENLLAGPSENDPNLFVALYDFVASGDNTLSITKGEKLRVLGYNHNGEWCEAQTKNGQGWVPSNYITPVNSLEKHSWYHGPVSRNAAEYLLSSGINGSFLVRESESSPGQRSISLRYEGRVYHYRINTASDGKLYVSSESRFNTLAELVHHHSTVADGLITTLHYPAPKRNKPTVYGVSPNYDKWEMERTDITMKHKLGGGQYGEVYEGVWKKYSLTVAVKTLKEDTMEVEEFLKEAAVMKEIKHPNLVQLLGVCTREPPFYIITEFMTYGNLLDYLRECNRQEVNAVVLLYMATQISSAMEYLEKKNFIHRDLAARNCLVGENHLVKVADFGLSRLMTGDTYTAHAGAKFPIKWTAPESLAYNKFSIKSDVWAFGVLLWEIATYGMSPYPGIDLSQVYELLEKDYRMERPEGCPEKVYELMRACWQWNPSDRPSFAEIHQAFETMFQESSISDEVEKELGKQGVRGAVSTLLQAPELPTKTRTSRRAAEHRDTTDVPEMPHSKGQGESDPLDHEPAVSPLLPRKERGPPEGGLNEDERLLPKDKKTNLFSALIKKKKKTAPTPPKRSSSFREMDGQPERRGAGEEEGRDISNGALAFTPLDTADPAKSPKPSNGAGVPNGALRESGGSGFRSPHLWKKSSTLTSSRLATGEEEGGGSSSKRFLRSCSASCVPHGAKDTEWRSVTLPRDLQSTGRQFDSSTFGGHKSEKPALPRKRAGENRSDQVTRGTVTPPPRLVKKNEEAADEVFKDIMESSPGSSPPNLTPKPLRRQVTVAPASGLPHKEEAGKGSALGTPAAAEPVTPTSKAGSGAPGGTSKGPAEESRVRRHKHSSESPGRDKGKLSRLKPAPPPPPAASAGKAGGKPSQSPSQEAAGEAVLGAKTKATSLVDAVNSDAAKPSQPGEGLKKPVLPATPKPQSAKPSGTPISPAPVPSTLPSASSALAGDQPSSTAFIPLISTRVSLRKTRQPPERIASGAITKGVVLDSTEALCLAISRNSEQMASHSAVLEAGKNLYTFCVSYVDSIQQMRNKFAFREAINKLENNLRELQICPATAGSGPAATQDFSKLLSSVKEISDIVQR
Target sequence (Q13671 whole entry, looked up): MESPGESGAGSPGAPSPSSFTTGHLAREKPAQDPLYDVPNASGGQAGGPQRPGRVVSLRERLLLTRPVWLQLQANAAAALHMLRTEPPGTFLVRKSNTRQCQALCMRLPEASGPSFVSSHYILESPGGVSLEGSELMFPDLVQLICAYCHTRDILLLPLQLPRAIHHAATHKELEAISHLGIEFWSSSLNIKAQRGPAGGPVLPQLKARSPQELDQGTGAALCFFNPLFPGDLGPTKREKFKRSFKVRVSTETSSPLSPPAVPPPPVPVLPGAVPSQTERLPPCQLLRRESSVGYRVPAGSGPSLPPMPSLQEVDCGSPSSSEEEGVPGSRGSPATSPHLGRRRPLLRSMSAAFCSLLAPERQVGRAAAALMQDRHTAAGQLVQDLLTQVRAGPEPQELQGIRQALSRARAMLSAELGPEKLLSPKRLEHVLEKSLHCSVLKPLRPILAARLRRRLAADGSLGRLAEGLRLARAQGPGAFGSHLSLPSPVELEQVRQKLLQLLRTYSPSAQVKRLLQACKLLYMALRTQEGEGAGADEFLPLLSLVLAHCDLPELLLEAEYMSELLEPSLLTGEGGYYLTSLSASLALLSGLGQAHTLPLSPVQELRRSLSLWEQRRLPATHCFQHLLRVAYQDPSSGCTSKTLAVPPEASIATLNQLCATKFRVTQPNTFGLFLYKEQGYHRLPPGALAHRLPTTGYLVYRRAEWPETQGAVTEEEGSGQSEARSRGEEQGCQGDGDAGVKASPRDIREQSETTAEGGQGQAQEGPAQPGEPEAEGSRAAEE
Rin1-Abl confirm: Rin1-Abl binding inhibitor retest, confirmation, biochemical, TR-FRET; shares compounds with Rin1 Abl inh; purified proteins; inhibition, % at 7.35 µM; 49% of 1,300 active; AID 602124, 2011
GFP quench-1: GFP fluorescence inhibitors and quenchers, artefact control for Rin1-Abl interaction inhibitor project, biochemical; inhibitors/quenchers counterscreen; shares compounds with Rin1 Abl inh; AID 602125, 2011; 8.5% of 1,300 active; inhibition, % at 6.75 µM;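 further: ABL1-eGFP fusion protein alone without its partner RIN1-SBP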
GFP quench DR: GFP fluorescence inhibitors and quenchers, dose response, artefact control for Rin1-Abl interaction inhibitor project, biochemical; shares compounds with Rin1 Abl inh; GFP fluorescence interference/quenching counterscreen; IC50, µM; 230 tested, under 10 active; AID 602182, 2012; call rule not given here;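 further: ABL1-eGFP fusion protein alone without its RIN1 binding partner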
GFP quench-2: GFP fluorescence inhibitors and quenchers, late-stage follow-up, artefact control for Rin1-Abl interaction inhibitor project, biochemical, dose response. shares compounds with Rin1 Abl inh. GFP fluorescence quenching counterscreen. IC50, µM. 25 tested, under 10 active. AID 602397, 2012; call rule not given here
A number is an active result; n = inactive; x = not tested or not shown. In the library only some 2.3% were active in any assay of this set; here they are far more common. Unless noted, no stated cut-off is given here; in the data, active means inhibition above about 6.5%; inactive means the rest.

SMILES	IDE cell inh	Rpn11 inh	IDE act	Calb FLC	TPT1 inh	Rin1 Abl inh	Rin1-Abl confirm	GFP quench-1	others
COc1ccc(OC)c(NC(=O)COc2ccc(S(=O)(=O)NC(C)C)cc2)c1	n	n	n	n	n	7.4	n	n
Cc1c(OCC(=O)NCc2ccccn2)ccc2c(-c3ccccc3)cc(=O)oc12	n	n	n	n	n	n	x	x
O=C(NCc1ccncc1)c1cc(-c2ccc(Cl)cc2)oc1C(F)(F)F	n	n	n	n	n	n	x	x
COc1ccc(SCCCn2c(=O)c3c(ncn3C)n(C)c2=O)cc1	n	n	n	n	n	7.7	n	n
CCn1ccc(C(=O)N2CCOCC2)n1	n	n	n	n	n	n	x	x
COCCc1ncc(CN2CCC(C(=O)Nc3cccc(-c4cscn4)c3)CC2)cn1	n	n	n	n	n	13.5	7.2	n
CCOC(=O)CC1=C(C(=O)OCC)C(c2ccc(C)o2)C(C#N)=C(N)O1 (stereo not drawn)	n	n	n	n	n	n	x	x
CN(C)CCCNC(=O)c1ccc(-c2cc(O)c3ncccc3c2)cc1	n	n	n	x	x	25	31	19
CCOC(=O)c1[nH]c(=O)[nH]c1CSc1nc(C)cc(C)n1	n	n	n	n	n	n	x	x
C[C@@H]1O[C@@H](Oc2c(-c3cc(O)c(O)c(O)c3)oc3cc(O)cc(O)c3c2=O)[C@H](O)[C@H](O)[C@H]1O	n	n	n	n	n	44	45	17
Cc1ccccc1NS(=O)(=O)c1ccc2oc(=O)ccc2c1	n	n	n	n	n	n	x	x
CC1CC(C)CN(CC(=O)Nc2ccc3c(c2)OCCO3)C1 (stereo not drawn)	n	n	n	n	n	6.3	n	n
Cc1[nH]c(=O)[nH]c1C(=O)CCCCC(=O)OCC(=O)Nc1ccccn1	n	n	n	n	n	89.8	97.1	n
COC(=O)C1CCN(CC(=O)Nc2ccc3c(c2)OCCO3)CC1	n	n	n	x	x	n	x	x
CN(Cc1ccccc1)S(=O)(=O)c1ccc(Cl)c(C(=O)N2CCC2)c1	n	n	n	x	x	22	17	n	GFP quench DR=n
O=C(NC1(O)C(=O)c2ccccc2C1=O)c1ccccc1	n	n	n	n	n	28	29	n	GFP quench DR=n
COc1ccc2oc(C(=O)NCC(c3ccco3)N(C)C)c(C)c2c1 (stereo not drawn)	n	n	n	x	n	40	45	n	GFP quench DR=n;GFP quench-2=n
CCCCOc1ccc(C(=O)N(Cc2ccco2)C2CCS(=O)(=O)C2)cc1 (stereo not drawn)	n	n	n	n	n	9.6	n	n
CN=c1scc(-c2cccs2)n1/N=C/c1ccc(O)c(O)c1O	n	n	n	n	n	8.8	9.7	12.6
COC(=O)CC1(C(=O)OC)Nc2cc(Cl)c(Cl)cc2S(=O)(=O)N1O (stereo not drawn)	x	n	x	x	x	n	x	x
CN1CCN(Cc2oc(CO)cc(=O)c2O)CC1	n	n	n	n	n	12	n	n
COc1ccc(CC(=O)OCC(=O)NCc2ccccc2Cl)cc1OC	n	n	n	n	n	10	n	n
Cc1ccc(C2CC(c3cccs3)=NN2C(=O)CSc2nc(=O)n3cc(C)ccc3n2)cc1 (stereo not drawn)	n	n	n	n	n	n	x	x
C[C@@H]1O[C@@H](O[C@H]2[C@H](O)[C@@H](O)[C@H](Oc3c(-c4ccc(O)c(O)c4)oc4cc(O)cc(O)c4c3=O)O[C@@H]2CO)[C@H](O)[C@H](O)[C@H]1O	n	n	n	x	x	11	11	n
CCN(CC(=O)Nc1cc(Cl)ccc1C)C(=O)c1cc([N+](=O)[O-])ccc1N1CCOCC1	n	n	n	n	n	n	x	x
SMILES	IDE cell inh	Rpn11 inh	IDE act	Calb FLC	TPT1 inh	Rin1 Abl inh	Rin1-Abl confirm	GFP quench-1	others
O=C(Nc1ccc(Cl)cc1)Nc1nnc(SCc2ccc(Cl)cc2)s1	n	n	n	n	n	n	x	x
CCOc1ccc(S(=O)(=O)N2CCN(C)CC2)c(C)c1C	n	n	n	n	n	5.8	n	n
COc1ccccc1N1CCN(C(=O)c2ccc3noc(-c4ccccc4)c3c2)CC1	x	n	x	x	x	n	x	x
O=c1cc(CO)oc(CN2CCCC2)c1O	n	n	n	n	n	27	n	n
N#C/C(=C\c1ccc(Sc2nc3ccccc3[nH]2)o1)c1ccccc1	n	n	n	n	n	n	x	x
O=C(O)c1cc(-c2ccccc2)nc2nc(N3CCCCC3)sc12	n	x	x	n	n	x	x	x
CCOc1ccc(C2C(C#N)=C(N)Oc3cc(O)ccc32)cc1OCC (stereo not drawn)	n	n	n	n	n	n	x	x
Cc1ccc(S(=O)(=O)N(C)C[C@@H]2Oc3ncc(C#CCC(C)C)cc3C(=O)N([C@H](C)CO)C[C@H]2C)cc1	x	n	x	x	x	n	x	x
Cc1oc(-c2cccc(Cl)c2)nc1CS(=O)(=O)CC(=O)NC1CCCC1	n	n	n	n	n	n	x	x
O=C1NNC(c2ccccc2)=N/C1=C\c1ccccc1Cl	x	n	n	x	x	6.8	8.3	n
C[C@H](CO)N1C[C@H](C)[C@@H](CN(C)Cc2ccncc2)Oc2c(NC(=O)c3ccncc3)cccc2C1=O	n	n	n	x	x	9.3	9.5	n
CCc1ccccc1N(CC(=O)NC1CCCC1)C(=O)CNC(=O)c1cccs1	n	n	n	n	n	n	x	x
CCN1C(=O)CC(n2c(C)nc3ccccc32)C1=O (stereo not drawn)	n	n	n	n	n	7.9	n	n
COc1ccc(CCC(=O)NCCOc2ccccc2Cl)cc1	n	n	n	n	n	n	x	x
CC(C)N(CC(N)=O)C(=O)c1sc2cc(F)ccc2c1Cl	n	n	n	n	n	7.0	n	n
